Counter-ions that a name gives are not always drawn. ± gives the standard deviation of the averaged measurements.
The compounds below were run on Danio rerio Tg(wt1b:EGFP) embryo, pronephros (assay: pronephric angle neck segment to proximal convoluted tubule (mean of left and right), fold change vs DMSO control; higher = larger pronephric angle). Conditions: 25 µM; exposure: 24-48 hpf.
In short: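 Using a Fiji macro, distances and angles were calculated from 16 reference points set by hand on maximum projections of pronephroi imaged dorsally (470 nm, 10 z-slices) in agarose-filled 96-well plates. The dechorionated Tg(wt1b:EGFP) zebrafish embryos had received 25 μM compound in 0.5% DMSO in HEPES-buffered E3 with 0.003% PTU from 24 to 48 hpf at 28.5°C. Values more than 2 SD from a feature's mean were excluded. Each feature appears as a fold change over the mean of DMSO-treated embryos from the same day.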

Q: C[C@]12CC[C@@H](O)C[C@H]1CC[C@@H]1[C@@H]2CC[C@]2(C)C(=O)CC[C@@H]12 [3-alpha-Hydroxy-5-beta-androstan-17-one] was tested. Which “pronephric angle neck segment” value did it give?
A: Its value is 1 ± 0.013.

Q: With CN1C[C@H](CNC(=O)OCc2ccccc2)C[C@@H]2c3cccc4c3c(cn4C)C[C@H]21 [Metergoline] as the compound, how does the “pronephric angle neck segment” value read?
A: Its value is 0.9894 ± 0.0045.

Q: COc1ccc(CN2CCNCC2)c(OC)c1OC [Trimetazidine dihydrochloride] was tested. Which “pronephric angle neck segment” value did it give?
A: The value was 0.982 ± 0.044.

Q: With O[C@@H]1CCCC[C@H]1N1CCC(c2ccccc2)CC1 [L(-)-vesamicol hydrochloride] as the compound, how does the “pronephric angle neck segment” value read?
A: The value was 1.01 ± 0.075.

From the supplement of paper PMC7366291
